From the supplement of paper PMC3545927
This is one part of the list. No count for the full screen is at hand.

Target: furin, P09958
Experiment: furin cleavage Z-score vs untreated control; higher = more cleavage, active = 3.5 or more, inactive = 1 or less, 8 variable residues between constant flanks
Method in brief: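 The cleavage Z-score is the log read count relative to furin-free reactions, lowess-adjusted and scaled by median absolute deviation. Counts came from sequencing DNA released from bead-bound 8-mer peptide–cDNA fusions after digestion with purified furin for 7.5, 15 or 30 min.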
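Also: purified furin at 1:10 enzyme:substrate in 50 mM HEPES pH 7.5.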

Chain of furin, P09958 (P09958 whole entry): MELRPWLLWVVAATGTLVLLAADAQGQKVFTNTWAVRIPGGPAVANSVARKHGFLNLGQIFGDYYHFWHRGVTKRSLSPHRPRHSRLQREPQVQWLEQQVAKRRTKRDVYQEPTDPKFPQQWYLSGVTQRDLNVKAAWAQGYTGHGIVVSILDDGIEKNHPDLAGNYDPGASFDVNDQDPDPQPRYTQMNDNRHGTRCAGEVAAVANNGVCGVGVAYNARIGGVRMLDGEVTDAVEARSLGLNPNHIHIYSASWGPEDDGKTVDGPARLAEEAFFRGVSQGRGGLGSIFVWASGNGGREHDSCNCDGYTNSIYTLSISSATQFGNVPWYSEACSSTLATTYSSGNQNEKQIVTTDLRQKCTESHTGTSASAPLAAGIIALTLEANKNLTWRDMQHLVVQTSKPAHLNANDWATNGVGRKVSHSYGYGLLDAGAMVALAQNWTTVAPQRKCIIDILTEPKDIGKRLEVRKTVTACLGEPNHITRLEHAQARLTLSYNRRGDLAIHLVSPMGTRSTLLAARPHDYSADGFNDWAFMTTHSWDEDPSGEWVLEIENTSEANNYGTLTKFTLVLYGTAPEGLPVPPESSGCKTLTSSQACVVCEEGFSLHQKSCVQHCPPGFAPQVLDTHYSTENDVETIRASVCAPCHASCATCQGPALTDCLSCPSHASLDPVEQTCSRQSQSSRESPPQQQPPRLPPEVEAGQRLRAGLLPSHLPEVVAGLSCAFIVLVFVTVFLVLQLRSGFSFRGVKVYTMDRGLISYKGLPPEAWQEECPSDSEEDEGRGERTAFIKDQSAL

Row | Sequence | furin cleavage Z-score (7.5 min) | furin cleavage Z-score (15 min) | furin cleavage Z-score (30 min)
1 | CATWGADTAAAGNASASA [HC653] | -1.68 (inactive) | -0.657 (inactive) | 0.025 (inactive)
2 | CATINYTIFKAGNASASA [HC471] | -0.464 (inactive) | -1.13 (inactive) | -1.75 (inactive)
3 | CAKIMSGEVPAGNASASA [HC1094] | 0.645 (inactive) | -1.21 (inactive) | -1.34 (inactive)
4 | CACVREGNASAGNASASA [HC275] | -1.21 (inactive) | -1.14 (inactive) | -0.496 (inactive)
5 | CAPCERKGRSAGNASASA [FS-1379] | 5.38 (active) | 8.32 (active) | 6.45 (active)
6 | CATGRGKPGIAGNASASA [HC906] | -0.769 (inactive) | 0.329 (inactive) | 1.63
7 | CATGRRKGRSAGNASASA [FS-1290] | 10.3 (active) | 12.1 (active) | 8.69 (active)
8 | CAYCFTPSPVAGNASASA [HC414] | -0.826 (inactive) | -2.21 (inactive) | -2.26 (inactive)
9 | CAYTPCSAHLAGNASASA [HC2469] | -1.25 (inactive) | -1.32 (inactive) | -1.27 (inactive)
10 | CALMTHFFSVAGNASASA [HC1583] | -2.19 (inactive) | -1.38 (inactive) | -1.85 (inactive)
11 | CARKKRAAGQAGNASASA [FS-1727] | 10.8 (active) | 11.8 (active) | 8.92 (active)
12 | CARKKRLEEQAGNASASA [FS-1857] | -0.193 (inactive) | 1.1 | 0.0714 (inactive)
13 | CADEMEECSQAGNASASA [HC1791] | 6.21 (active) | -2.13 (inactive) | -5.81 (inactive)
14 | CARKKRWAERAGNASASA [FS-3257] | 8.39 (active) | 10.8 (active) | 10.8 (active)
15 | CASEMEECSQAGNASASA [HC1797] | 1.23 | -0.566 (inactive) | 0.242 (inactive)
16 | CARKKRFAKQAGNASASA [FS-2692] | 5.98 (active) | 8.51 (active) | 8.88 (active)
17 | CATPIAAAGQAGNASASA [HC1639] | -1.29 (inactive) | -1.26 (inactive) | -1.59 (inactive)
18 | CARKMRDDERAGNASASA [FS-1904] | 0.00727 (inactive) | -0.39 (inactive) | -1.4 (inactive)
19 | CALEMEECSQAGNASASA [HC1785] | 0.133 (inactive) | 0.777 (inactive) | -0.27 (inactive)
